Screens deposited in PubChem BioAssay by Broad Institute.
CASP6 VEID inh = blocks human caspase-6 cleavage activity; P55212; purified caspase-6, Z-VEID-R110 cleavage fluorescence; inhibition, % at 12.5 µM; actives 0.53% (n = 350,000); AID 686996;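 active = mean inhibition across replicates at least about 35%, with every replicate also reaching that limit, limit read from the data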;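 note: 0% = median of neutral control wells and 100% = no fluorescence left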
Target sequence (P55212 24-179 limits assumed): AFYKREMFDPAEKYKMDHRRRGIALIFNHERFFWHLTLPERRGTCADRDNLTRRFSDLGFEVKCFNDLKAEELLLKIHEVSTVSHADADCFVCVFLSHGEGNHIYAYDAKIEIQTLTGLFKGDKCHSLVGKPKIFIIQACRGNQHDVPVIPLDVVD
Target sequence (P55212 194-293 limits assumed): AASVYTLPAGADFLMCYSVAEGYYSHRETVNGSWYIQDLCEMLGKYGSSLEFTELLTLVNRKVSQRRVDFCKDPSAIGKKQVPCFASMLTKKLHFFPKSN
RAD52 inh = blocks human RAD52 DNA annealing | P43351 | recombinant RAD52 DNA annealing, FRET fluorescence | inhibition, % at 18.7 µM | actives 0.46% (n = 360,000) | AID 651710;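 active = every replicate showing at least 50% inhibition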
AF4-AF9 inh = inhibitors of human MLL-AF4/AF9 interaction | actives 0.47% (n = 350,000) | P42568 | AlphaScreen, biotin-AF4 peptide binding to FLAG-AF9 | inhibition, % at 10 µM;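 active = every replicate reaching a set inhibition limit, whatever the replicate mean, cut at about 25% in these data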;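 note: 0% = plate neutral control median and 100% = total signal loss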
miR-122 sensor = miR-122 inhibition in Huh7 cells; actives 0.3% (n = 340,000); AID 602342; Huh7 miR-122 Renilla luciferase sensor, 48 h; neutral wells = 0, positive control = 100; activation (reporter increase), % at 12.5 µM;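 active = mean replicate activation score at least 90 and every replicate individually at or above 90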;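 note: higher luciferase means less miR-122 activity so hits act as miR-122 inhibitors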
NSD2 HMT inh = blocks human histone methyltransferase NSD2 | inhibition, % at 12.5 µM | actives 0.54% (n = 310,000) | O96028 | NSD2 peptide methylation, AlphaScreen, 120 min; in the data active = inhibition above about 50%
* hit, by the source's call; i = inactive; x = not tested or not shown; [ ] = remark or other dose. Shown are actives, neighbours in structure and some others; about 1.5% of the full set was active somewhere.

SMILES | CASP6 VEID inh | RAD52 inh | AF4-AF9 inh | miR-122 sensor | NSD2 HMT inh
CS(=O)(=O)N(CC(=O)NCCSc1ccccn1)c1ccc(F)cc1 | 0 | 11 | -2 | x | -3
CCc1ccccc1NC(=O)CNC(=O)CCc1nc2sc3c(c2c(=O)[nH]1)CCCC3 | 36* | -58 | -1 | 4 | 5
Cn1c(SCC(=O)NC2CCCCC2)nnc1-c1ccccn1 | 39* | -9 | -2 | 1 | -2
O=C(c1cc(O)c(O)c([N+](=O)[O-])c1)c1ccccc1F | 31 | -11 | 26* | 2 | x
COc1ccccc1-c1cn(CC[C@@H]2CC[C@H](NC(=O)C3CCOCC3)[C@H](CO)O2)nn1 | -2 | -20 | -2 | 6[16.7 µM] | x
CC(=O)Nc1cccc(-c2ccnc3c2CC(C(=O)NCc2ccc(N(C)C)cc2)O3)c1 (configuration not stated) | 0 | -17 | 31* | x | 8
CC1=NOC(=O)/C1=C\c1ccc(-c2cccc(Cl)c2)o1 | x | x | x | 2 | 0
COc1ccc(Oc2c(OC)cc(NCc3ccc(CN)cc3)c3ncccc23)cc1 | 21 | -19 | 1 | 0 | 76*
O=C(c1ccco1)c1coc2c1cc(O)c1ccccc12 | 47* | -5 | 0 | x | 13
C[C@@H]1CCCCO[C@@H](CN(C)Cc2ccc(C(F)(F)F)cc2)[C@@H](C)CN([C@H](C)CO)C(=O)c2cc(N(C)C)ccc2O1 | 1 | -15 | 18 | -10 | x
CC(=O)Nc1ccc(C=NNc2ccc([N+](=O)[O-])cc2S(=O)(=O)Nc2ccccc2C(=O)O)cc1 | 20 | -29 | 2 | x | -1
Cc1ccc(CNCCNCCO)s1 | -8 | -47 | 0 | -1 | -2
CCS(=O)(=O)C1=NN2C(=N)/C(=C\c3ccc(OC(=O)c4ccco4)c(Br)c3)C(=O)N=C2S1 | x | x | x | x | 20
C[C@H]1CN([C@@H](C)CO)C(=O)c2cc(NC(=O)NC3CCCCC3)ccc2O[C@H]1CN(C)Cc1ccc(C(F)(F)F)cc1 | -1 | 1 | -2 | -5[16.7 µM] | x
Cc1ccccc1N1C(=O)Cc2ccccc2C1=O | 54* | 13 | 0 | 1 | 5
CCC(=O)Nc1c(C#N)c2nc3ccccc3nc2n1-c1ccc(C)cc1 | 54* | -37 | -11 | x | 43
Cc1ccc(-n2nnnc2SCC(=O)N2c3ccccc3NC(=O)C2(C)C)cc1 | x | x | x | 160* | 0
COc1cc(Br)cc(CN2CCN(C/C=C/c3ccccc3)CC2)c1O | 38* | 3 | 8 | -3 | -2
CO[C@H]1CN(C)C(=O)c2cc(NC(=O)Cc3ccccc3)ccc2OC[C@@H](C)NC[C@@H]1C | x | -25 | -2 | x | x
Cc1ccc(S(=O)(=O)Nc2ccc3c(c2)C(=O)N([C@H](C)CO)C[C@@H](C)[C@@H](CN(C)S(=O)(=O)c2ccc(C)cc2)O3)cc1 | 0 | 16 | -2 | 34[16.7 µM] | x
Cc1cc(C(=O)Nc2ccc3c(c2)C(=O)N(C)[C@H]2CC[C@@H](CC(=O)NC4CCCC4)O[C@@H]2CO3)no1 | 0 | -2 | 0 | 0[16.7 µM] | x
CO[C@@H]1CN(C)C(=O)c2ccc(NC(=O)C3CC3)cc2OC[C@H](C)N(CCc2ccccc2)C[C@H]1C | 0 | -6 | -1 | x | x
CC(=O)OCC1=C(C(=O)O)N2C(=O)C(NC(=O)c3ccc(COc4cccc(Cl)c4Cl)o3)C2SC1 (configuration not stated) | 55* | -14 | -8 | 2 | 20
CCN(C(=O)COC(=O)CNC(=O)c1ccc(C)cc1)c1c(N)n(Cc2ccccc2)c(=O)[nH]c1=O | 4 | -8 | -1 | x | 122*
Oc1ccc(CN2CCC(Cc3ccccc3)CC2)c2cccnc12 | -6 | -2 | 76* | x | -1
SMILES | CASP6 VEID inh | RAD52 inh | AF4-AF9 inh | miR-122 sensor | NSD2 HMT inh
Cc1cccc(-c2ccc([C@H]3[C@H]4CN(C(=O)c5cccnc5)CCCCN4[C@H]3CO)cc2)c1 | -2 | 6 | 26* | 11[16.7 µM] | x
COC(=O)C[C@H]1CC[C@H]2[C@@H](COc3ccc(NC(=O)c4ccccc4OC)cc3C(=O)N2C)O1 | -1 | 3 | -2 | x | x
Cc1cc(S(=O)(=O)NCCCn2ccnc2)c(C)cc1Cl | -10 | 3 | 1 | x | 1
O=C(C[C@H]1C[C@H]2c3cc(NS(=O)(=O)c4ccc(F)cc4)ccc3O[C@H]2[C@@H](CO)O1)N1CCCCC1 | 2 | -3 | 0 | 9[16.7 µM] | x
O=C(O)CNC(=O)C1(N2C(=O)c3ccccc3C2=O)CCCC1 | 2 | -8 | -2 | 100* | 0
COc1ccc(S(=O)(=O)N(C)C[C@@H]2Oc3ccc(NC(=O)Nc4ccc(F)cc4)cc3C(=O)N([C@@H](C)CO)C[C@@H]2C)cc1 | 4 | -12 | 2 | -3[16.7 µM] | x
NC1=NC[C@@H](Cc2ccc(O)cc2)N1CCc1cccc2ccccc12 | -9 | 16 | 12 | 8 | x
O=C(O)CN1C(=O)/C(=C\c2cc([N+](=O)[O-])ccc2OCc2ccccc2Cl)SC1=S | 36* | -36 | 3 | -6 | x
C[C@@H]1CCCCO[C@H](CN(C)CC2CC2)[C@H](C)CN([C@@H](C)CO)C(=O)c2cc(NC(=O)Nc3ccccc3)ccc2O1 | 1 | 57* | 15 | -6[16.7 µM] | x
Cc1cc(C(=O)Nc2cccc3c2O[C@@H](CN(C)Cc2ccc(C(F)(F)F)cc2)[C@H](C)CN([C@H](C)CO)C3=O)n(C)n1 | 2 | 3 | 3 | 127*[16.7 µM] | x
C[C@@H]1CN([C@H](C)CO)C(=O)c2cc(NC(=O)Cc3ccccc3)ccc2O[C@@H](C)CCCCO[C@H]1CN(C)C(=O)c1ccccc1 | -2 | -7 | -3 | 5[16.7 µM] | x
O=C1CSC(=S)N1Nc1ccccc1 | -1 | -32 | -1 | -6 | 1
Cc1cnc(NC(=O)c2ccc3c(c2)OCCO3)s1 | 36* | -2 | -1 | 15 | 0
FC(F)(F)c1ccccc1NC(=S)Nc1cccc2cnccc12 | 37* | -25 | 0 | x | 96*
NC(=O)Cn1cc(C(=O)C(=O)N2CCOCC2)c2ccccc21 | 45* | -15 | 0 | -3 | -1
CC(C)(C)c1ccc(C(=O)Nn2c(CCC(=O)O)ccc2-c2cccs2)cc1 | 39* | -26 | 8 | 7 | 5
O=C(CN(C(=O)c1csnn1)c1ccc(Cl)cc1)NC1CCCC1 | 3 | 6 | -1 | x | -1
Cc1cc(C(=O)Nc2cccc3c2O[C@H](CN(C)CC2CCCCC2)[C@@H](C)CN([C@@H](C)CO)C3=O)n(C)n1 | 2 | -5 | -18 | 67[16.7 µM] | x
CCN(CC)Cc1cc(Nc2c3ccccc3nc3c4ccccc4n(C)c23)cc(CN(CC)CC)c1O | -52 | 106* | 55* | -10 | x
Cc1ccc(S(=O)(=O)N(Cc2cccnc2)Cc2cc3ccccc3[nH]c2=O)cc1 | 1 | -5 | 29* | 2 | 9
Cc1ccccc1NC(=S)NC12CN3CN(CN(C3)C1)C2 | -26 | 5 | -6 | x | 1
COc1ccc2c3c([nH]c2c1)[C@@H](CO)N(C(C)=O)CC31CCN(C(=O)c2ccc3c(c2)OCO3)CC1 | -1 | -2 | 25* | x | x
